According to PubChem BioAssay AID1626 (SRMLSC, 2009):
Out of some 220,000 compounds screened, about 2,000 (0.91%) were called active. About 2% were inconclusive and are not listed. Rule as the data show it: inconclusive = inhibition above about 80% without an active follow-up result; inactive = below that; test concentration not stated here. Only a sample is shown. Results with a measured potency or affinity are listed apart.

Experiment: M. tuberculosis H37Rv growth inhibitors, H37Rv strain (AID 1626);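 also: bacteria incubated seven days before Alamar blue readout; 0% = bacteria only wells and 100% = bacteria with antibiotic wells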
Conditions: active compounds read high, concentration not given here
In the case of O=c1oc2ccccc2nc1/C=C(O)/C=C/c1ccc(F)cc1, the inhibition is reported as 63.9% (inactive).
In the case of Cc1ccc2oc(=O)c(/C=C(\O)c3sc(C)nc3C)nc2c1, the inhibition is reported as -8.77% (inactive).
For Cc1ccc(/C(O)=C/c2nc3cc(C)ccc3oc2=O)cc1, the inhibition was 16.9% (inactive).
For O=c1oc2cc([N+](=O)[O-])ccc2nc1/C=C(\O)c1cccc(Br)c1, the inhibition was -3.89% (inactive).
For Cc1ccc2oc(=O)c(/C=C(\O)c3cccs3)nc2c1, the inhibition was -2.1% (inactive).
With C/C(O)=C\c1nc2ccccc2oc1=O the inhibition was 75.9% (inactive).
In the case of Cc1ccc2oc(=O)c(/C=C(\O)c3ccccc3)nc2c1, the inhibition is reported as -10.4% (inactive).
With O=c1oc2cc([N+](=O)[O-])ccc2nc1/C=C(O)/C=C/c1ccccc1 the inhibition was -2.36% (inactive).
With C=CCc1cc(OC)ccc1OCCOCCN1CCc2ccccc2C1 the inhibition was 6.94% (inactive).
In the case of COc1cccc(CNc2ccc(F)c(Cl)c2)c1, the inhibition is reported as 12.1% (inactive).
With OCCC1CN(Cc2cccnc2)CCN1CCc1ccccc1 (stereo not given) the inhibition was -0.305% (inactive).
For O=C(C[n+]1cc(-c2ccccc2)n2c1CCC2)c1cccs1, the inhibition was -2.31% (inactive).
For O=C(C[n+]1cc(-c2ccccc2)n2c1CCC2)OCc1ccccc1, the inhibition was -7.15% (inactive).
In the case of O=C(C[n+]1cc(-c2ccc(F)cc2)n2c1CCC2)c1cccs1, the inhibition is reported as 0.03% (inactive).
For O=C(C[n+]1cc(-c2ccccc2)n2c1CCCCC2)c1ccc(Cl)cc1, the inhibition was 18.6% (inactive).
With Cc1ccc(-c2c[n+](CC(=O)c3cccs3)c3n2CCC3)cc1 the inhibition was 18.1% (inactive).
For O=C(C[n+]1cc(-c2ccc(F)cc2)n2c1CCC2)OCc1ccccc1, the inhibition was -9.6% (inactive).
For O=C(C[n+]1cc(-c2ccc(Cl)cc2)n2c1CCCCC2)c1ccccc1, the inhibition was -4.68% (inactive).
In the case of COc1ccc(-c2c[n+](CC(=O)N3c4ccccc4Sc4ccccc43)c3n2CCC3)cc1, the inhibition is reported as 78.6% (inactive).
With O=C1CC(SCCc2nc3ccccc3[nH]2)C(=O)N1c1ccc(F)cc1 (stereo not given) the inhibition was -1% (inactive).
For CS(=O)(=O)N(CC(=O)NC1CCCC1)Cc1ccc(Cl)cc1, the inhibition was -2.78% (inactive).
With Cc1nc(Cl)c(C(=O)NC(C)(C)C)c(C)c1Cl the inhibition was -4.14% (inactive).
For COc1ccc(N2C(=O)CCC(C(=O)NCc3ccccn3)C2c2ccc(OC)c(OC)c2)cc1 (stereo not given), the inhibition was -14.1% (inactive).
With CC(=O)N1CCN(c2ccc([N+](=O)[O-])cc2C=C2C(=O)NC(=O)NC2=O)CC1 the inhibition was 7.44% (inactive).
For CSc1nc2ccccc2n1CC(=O)Nc1ccccc1, the inhibition was -4.24% (inactive).
With Cc1[nH]c2ccc(C(=O)OCCN(C)C)cc2c1C the inhibition was -4.75% (inactive).
For O=C(C[n+]1cc(-c2ccc(Cl)c(Cl)c2)n2c1CCC2)OCc1ccccc1, the inhibition was 4.51% (inactive).
With O=C(C[n+]1cc(-c2ccc(Cl)c(Cl)c2)n2c1CCC2)c1cccs1 the inhibition was 3.68% (inactive).
With CCOCCCNCc1ccc(OC)cc1 the inhibition was -2.12% (inactive).
With N#Cc1nc(-c2ccccc2F)oc1NCCc1ccccn1 the inhibition was 4.27% (inactive).
With Cc1cc(C)cc(NC(=O)Nc2ccc3c(c2)N(C)C(=O)CS3)c1 the inhibition was 1.91% (inactive).
In the case of CCC1CCC/C1=N\NC(=O)c1cc(C)[nH]n1 (stereo not given), the inhibition is reported as -7.04% (inactive).
In the case of CC(C)(C)C(=O)COc1ccccc1[N+](=O)[O-], the inhibition is reported as 0.09% (inactive).
With NNC(=O)COc1ccccc1[N+](=O)[O-] the inhibition was -1.65% (inactive).
With CC(C)(Oc1ccc(Cl)cc1)C(=O)N/N=C/c1cn[nH]c1-c1ccccc1 the inhibition was -0.17% (inactive).
With CC1CCC2(CC1)OCC1(CCC3(COC4(CCC(C)CC4)OC3)C1=O)CO2 (stereo not given) the inhibition was -1.15% (inactive).
For CCOC(=O)CNC(=O)CNC(=O)c1ccc(OC)cc1, the inhibition was -5.13% (inactive).
In the case of CCCCOc1ccc(C(=O)NCC(=O)NCC(=O)OCC)cc1, the inhibition is reported as 5.43% (inactive).
For Cc1ccc(S(=O)(=O)N(C)C)cc1-n1c(SCC(=O)Nc2ccccc2)nc2ccccc2c1=O, the inhibition was 1.63% (inactive).
With CCOC(=O)N1CCN(c2cc(NCCO)c([N+](=O)[O-])c3nonc23)CC1 the inhibition was -2.1% (inactive).
For Cn1ccnc1Sc1cc(NCCCO)c([N+](=O)[O-])c2nonc12, the inhibition was 2.79% (inactive).
In the case of Cc1nnc(Sc2cc(NCCCO)c([N+](=O)[O-])c3nonc23)s1, the inhibition is reported as -2.43% (inactive).
With Cc1nnc(Sc2cc(NCCO)c([N+](=O)[O-])c3nonc23)s1 the inhibition was -7.45% (inactive).
In the case of COC(=O)CNC(=O)COC(=O)/C=C/c1ccccc1[N+](=O)[O-], the inhibition is reported as 3.19% (inactive).
With Cc1ccc(S(=O)(=O)NCCc2nnc3ccc(NCCCOC(C)C)nn23)cc1 the inhibition was 0.94% (inactive).
In the case of CC1(c2cc([N+](=O)[O-])cc([N+](=O)[O-])c2)CC(C)(C)N(C(=O)c2ccccc2)c2ccccc21 (stereo not given), the inhibition is reported as 2.82% (inactive).
With CC1(c2ccc([N+](=O)[O-])cc2)CC(C)(C)N(C(=O)c2ccccc2)c2ccccc21 (stereo not given) the inhibition was 6.73% (inactive).
For CC(=O)C1=C(O)C(=O)N(Cc2ccco2)C1c1ccc2c(c1)OCO2 (stereo not given), the inhibition was -9.04% (inactive).
With CC(C)NC(=O)C(=O)NCCc1ccc(Cl)cc1 the inhibition was -1.47% (inactive).
With CCOC(=O)c1c(C)[nH]c(NC(=O)Nc2c(C)n(C)n(-c3ccccc3)c2=O)c1C the inhibition was -2.03% (inactive).
For COc1ccc(O)c2c(=O)c3c(OC)cc4c(c3oc12)C1C=COC1O4 (stereo not given), the inhibition was -3.61% (inactive).
In the case of Cn1cc(CN2CCCC(C(=O)c3ccc(-c4ccccc4)cc3)C2)cn1 (stereo not given), the inhibition is reported as -1.15% (inactive).
For CSc1ccccc1C(=O)C1CCCN(Cc2cnn(-c3ccccc3)c2)C1 (stereo not given), the inhibition was 0.775% (inactive).
In the case of Cc1ccc(NC(=O)/C=C\C(=O)NCC(=O)O)cc1, the inhibition is reported as -2.38% (inactive).
With COC(=O)C1=C(C(=O)OC)[C@@H]2Nc3ccccc3[C@@]23C[C@@H](C(=O)OC)N(C(=O)c2ccco2)C3=N1 the inhibition was -1.72% (inactive).
For O=C(NCc1cn(-c2ccccc2)nc1-c1ccccc1)c1ccc([N+](=O)[O-])cc1, the inhibition was -4% (inactive).
In the case of O=C(NCc1ccco1)c1cc([N+](=O)[O-])ccc1Cl, the inhibition is reported as -6.78% (inactive).
For O=C(NCc1cn(-c2ccccc2)nc1-c1ccccc1)c1cccc([N+](=O)[O-])c1, the inhibition was 10.1% (inactive).
In the case of Cc1ccc(C(=O)NCc2ccco2)cc1[N+](=O)[O-], the inhibition is reported as 0.79% (inactive).
In the case of CCOc1ccc(-c2cnc(N)n2C)cc1, the inhibition is reported as 5.53% (inactive).
In the case of Cc1ccc(CSCCNC(=O)CN(c2cccc([N+](=O)[O-])c2)S(C)(=O)=O)cc1, the inhibition is reported as 0.16% (inactive).
With Cc1noc(C)c1COC(=O)C1(c2cccc(F)c2)CCCC1 the inhibition was 5.81% (inactive).
For CCOC(=O)CC(=O)CSc1ncnc2c1nnn2-c1ccc(OC)cc1, the inhibition was 0.52% (inactive).
With COC(=O)c1cccc(COC(=O)c2cccnc2SC)c1 the inhibition was 5.06% (inactive).
With Cc1nn(C)c2ncc(C(N)=O)c(Oc3ccc(Cl)cc3)c12 the inhibition was -11.3% (inactive).
In the case of Cc1nc(-c2ccc(Cl)cc2)sc1C1(C)CC(c2cccc([N+](=O)[O-])c2)=NO1 (stereo not given), the inhibition is reported as -8.66% (inactive).
For Cc1ccccc1CN(c1ccc(C(=O)NCc2cccnc2)cc1)S(C)(=O)=O, the inhibition was -13.5% (inactive).
For Cc1ccc(SCC(=O)Nc2ccc(S(=O)(=O)Nc3nccs3)cc2)cc1, the inhibition was 13.6% (inactive).
For Fc1ccc(-n2cc(-c3ccccc3)c3c(NN4CCOCC4)ncnc32)cc1, the inhibition was -8.02% (inactive).
In the case of c1ccc(-c2cn(-c3ccccc3)c3ncnc(NCCCN4CCOCC4)c23)cc1, the inhibition is reported as 1.78% (inactive).
For CCN=C(N/N=C/c1ccc([N+](=O)[O-])cc1)SC, the inhibition was -6.2% (inactive).
For O=C(CNc1ccccc1C(=O)O)c1ccccc1, the inhibition was -10.8% (inactive).
In the case of Cc1ccc(NC(=O)C/C(N)=N/O)cc1C, the inhibition is reported as 72.6% (inactive).
In the case of Cc1ccc(S(=O)(=O)N(C)Cc2ccc(C(=O)NN=C3C4CC5CC(C4)CC3C5)cc2)cc1, the inhibition is reported as -4.86% (inactive).
For Nc1nc(-c2cc3ccccc3o2)cs1, the inhibition was 3.5% (inactive).
For Nc1cc(N)cc(-c2nc3ccccc3o2)c1, the inhibition was 53% (inactive).
With CNc1ccccc1C(C)(C)c1cc(-c2cccc(OC)c2)no1 the inhibition was 3.34% (inactive).
For Cn1/c(=N\NC(=O)C2CCCCC2)sc2ccccc21, the inhibition was 4.34% (inactive).
With CCOC(=O)c1c(C)n(C)c2ccc(OC(C)=O)cc12 the inhibition was -1.73% (inactive).
In the case of CCOC(=O)c1c(C)n(C)c2ccc(OCC(N)=O)cc12, the inhibition is reported as 0.2% (inactive).
With Cc1nn(C)c(C(=O)N/N=C/c2ccccc2)c1[N+](=O)[O-] the inhibition was -7.25% (inactive).
For COc1ccc(-n2c(SC3CCOC3=O)nc3ccccc3c2=O)cc1Cl (stereo not given), the inhibition was 5.75% (inactive).
For CN1CCN(c2ccc(NC(=O)COc3ccccc3Cl)cc2)CC1, the inhibition was 6.62% (inactive).
With COc1cccc(C(C(=O)NC2CCCC2)N(Cc2ccccc2OC)C(=O)c2ccco2)c1 (stereo not given) the inhibition was 2.53% (inactive).
For COc1ccc(Nc2oc(COc3ccc(OC)cc3)nc2C#N)cc1, the inhibition was -0.92% (inactive).
With Cc1ccc2cccc(OC(=O)/C=C\c3ccccc3)c2n1 the inhibition was -1.17% (inactive).
In the case of COc1ccccc1/C=C/C(=O)NCc1ccccn1, the inhibition is reported as -4.28% (inactive).
In the case of COc1ccccc1/C=C/C(C)=O, the inhibition is reported as -0.82% (inactive).
For CN(C(=O)Oc1cccc2cccnc12)c1ccccc1, the inhibition was 1.95% (inactive).
For CCCNS(=O)(=O)c1ccc(NC(=O)Cc2cccs2)cc1, the inhibition was 5.56% (inactive).
In the case of C/C=C/c1ccc(OCCCCOc2ccccc2C(C)=O)c(OC)c1, the inhibition is reported as 6.35% (inactive).
In the case of Brc1cccc(OCCOCCn2ccnc2)c1, the inhibition is reported as 4.09% (inactive).
In the case of O=C(NCCN1CCc2ccccc2C1)C1CCN(S(=O)(=O)N2CCC3(CC2)OCCO3)CC1, the inhibition is reported as -3% (inactive).
For O=C(NCc1ccco1)c1ccccc1Br, the inhibition was -5.82% (inactive).
In the case of O=C(NCc1ccco1)c1ccccc1-c1ccccc1, the inhibition is reported as -5.77% (inactive).
